This note sets out measurements from the supplement of paper PMC13380429.

Test [1] concerns Vero E6 infected with SARS-CoV-2. Briefly: morphology score (similarity to uninfected cells); higher = more like uninfected cells. The note with it: 24 h.
For test [2] the test system is unchanged. Briefly: SARS-CoV-2 infection rate relative to infected DMSO; higher = more infection, active = 60 or less. The note with it: 24 h.

For `CCCCCCCN(CC)CCC[C@@H](O)c1ccc(NS(C)(=O)=O)cc1` (racemic) [ibutilide] (10 µM), the morphology score in test [1] worked out at 0.189. Further, the SARS-CoV-2 infection rate in test [2] was 107% (inactive).

In turn, `OCCN1CCN(CCCN2c3ccccc3C=Cc3ccccc32)CC1` [opipramol] (10 µM) returned a morphology score in test [1] of 0.237. For the same compound, in test [2], the SARS-CoV-2 infection rate is 102% (inactive).

Consider `C[C@H]1NC(=O)NC1=O` [5-methylhydantoin-(D)] (10 µM), for which the morphology score in test [1] came out at 0.121. In test [2], the SARS-CoV-2 infection rate is 102% (inactive).

As for `Cc1cc(/C=C/c2ccc3cc(N(C)C)ccc3[n+]2C)c(C)n1-c1ccccc1` [pyrvinium-pamoate] (10 µM), the morphology score in test [1] is -0.0751. Further, in test [2], the SARS-CoV-2 infection rate is 113% (inactive).

In test [1], `CCS(=O)(=O)N(Cc1cccnc1)c1cccc(-c2ccc(C#N)cc2)c1` (10 µM) yielded a morphology score of 0.372. Moreover, the SARS-CoV-2 infection rate in test [2] was 87% (inactive).

Take `O=C(O)CCCN1C(=O)c2cccc3cccc(c23)C1=O` [isodibut] (10 µM): the morphology score in test [1] is 0.205. In test [2], the SARS-CoV-2 infection rate is 104% (inactive).

In turn, `O[C@@H](CN1CCC(Cc2ccc(F)cc2)CC1)c1ccc(Cl)cc1` (racemic) [eliprodil] (10 µM) had a morphology score in test [1] of 0.218. In addition, in test [2], the SARS-CoV-2 infection rate is 87% (inactive).

`CN(C)c1ccc(/C=C2\CCCN=C2c2cccnc2)cc1` [DMAB-anabaseine] (10 µM) yielded a morphology score in test [1] of 0.121. For the same compound, in test [2], the SARS-CoV-2 infection rate is 96.5% (inactive).

As to `[O-][n+]1cccc(CO)c1` [mepiroxol] (10 µM), in test [1], the morphology score is -0.0187. The SARS-CoV-2 infection rate in test [2] is 109% (inactive).

With `CC1(C)S[C@@H]2[C@H](NC(=O)Cc3ccccc3)C(=O)N2[C@H]1C(=O)O` [benzylpenicillin] (10 µM), in test [1], the morphology score was -0.0812. In addition, the SARS-CoV-2 infection rate in test [2] is 114% (inactive).

`COc1c(C)cnc(Cn2cnc3c(Cl)nc(N)nc32)c1C` (10 µM) showed a morphology score in test [1] of 0.256. Further, the SARS-CoV-2 infection rate in test [2] was 98.5% (inactive).
